Results filed as inconclusive are left out. Active and inactive are the calls of the source. The call rests on the fitted dose curve; in most records, active means well fitted activation curve with a large enough effect in the signal ratio in the repeat runs (not every such curve was filed as active); inconclusive means weak or mixed curves, or effect the other way; inactive means no such curve, though single readings can be large or run the other way; the % refers to the signal ratio.
On the % scale 0 is the no-effect control and ±100 the full control effect.

Sequence of Glucocorticoid receptor (Homo sapiens) (P04150 whole entry, looked up): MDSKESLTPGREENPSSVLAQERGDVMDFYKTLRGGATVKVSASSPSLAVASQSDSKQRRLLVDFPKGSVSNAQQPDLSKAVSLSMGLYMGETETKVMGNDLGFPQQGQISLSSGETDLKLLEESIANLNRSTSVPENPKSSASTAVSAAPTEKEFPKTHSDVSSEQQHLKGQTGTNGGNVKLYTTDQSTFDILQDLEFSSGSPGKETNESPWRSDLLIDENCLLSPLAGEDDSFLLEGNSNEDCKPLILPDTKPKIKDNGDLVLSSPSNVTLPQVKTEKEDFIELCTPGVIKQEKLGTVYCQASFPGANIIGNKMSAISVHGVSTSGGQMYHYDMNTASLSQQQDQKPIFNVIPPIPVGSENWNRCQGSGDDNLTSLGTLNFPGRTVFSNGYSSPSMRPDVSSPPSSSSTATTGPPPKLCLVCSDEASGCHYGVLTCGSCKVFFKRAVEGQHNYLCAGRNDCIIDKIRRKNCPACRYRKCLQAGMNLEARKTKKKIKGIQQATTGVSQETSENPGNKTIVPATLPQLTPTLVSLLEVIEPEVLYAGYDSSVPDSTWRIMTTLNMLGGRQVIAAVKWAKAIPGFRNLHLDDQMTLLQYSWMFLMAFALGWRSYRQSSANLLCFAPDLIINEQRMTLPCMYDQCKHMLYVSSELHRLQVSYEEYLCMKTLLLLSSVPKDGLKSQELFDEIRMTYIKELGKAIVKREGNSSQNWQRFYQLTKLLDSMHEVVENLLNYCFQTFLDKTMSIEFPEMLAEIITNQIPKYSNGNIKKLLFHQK

The test deals with Glucocorticoid receptor (Homo sapiens) (UniProt P04150). Kind of test: qHTS assay to identify small molecule agonists of the glucocorticoid receptor (GR) signaling pathway (AID 720691). Particulars: GR-bla HeLa, beta-lactamase reporter ratio, 18 h; series mostly up to 62.4 µM; activation: at the top concentration. From the text:
U.S. Tox21 Program National Center for Advancing Translational Sciences [NCATS] NIH Chemical Genomics Center [NCGC] U.S. Environmental Protection Agency [EPA] National Institutes of Environmental Health Sciences [NIEHS] National Toxicology Program [NTP] U.S. Food and Drug Administration [FDA] Tox21 Assay Overview: The Glucocorticoid receptor (GR) is one of the members of the nuclear receptor family of ligand-dependent transcription factors. GR plays a critical role in carbohydrate, protein and lipid metabolisms and programmed cell death. CellSensor GR-bla HeLa cell line (Invitrogen) contains a beta-lactamase reporter gene under the control of the glucocorticoid response element stably integrated into HeLa cells, a cervical cancer cell line that expresses glucocorticoid receptor. The activation of the reporter gene under culture conditions can be detected by fluorescence intensity. This cell line has been used to screen the Tox21 10K compound library and to identify the compounds that activate the GR signaling.
Tox21 Assay Protocol Summary: The GR-bla HeLa cells were dispensed at 1500 cells/6 ul/well in 1536-well black wall/clear bottom plates using a Multidrop Combi (ThermoFisher Scientific, Waltham, MA) dispenser. After the assay plates were incubated at a 37 C/5% CO2 incubator for 4 hours, 23 nL of compounds dissolved in DMSO, positive controls or DMSO only was transferred to the assay plate by a pintool station (Kalypsys, San Diego, CA). The plates were incubated at 37 C for 18 hours. After 1 uL of LiveBLAzerTM B/G FRET substrate was added using a Flying Reagent Dispenser (Aurora Discovery, San Diego, CA), the plates were incubated at room temperature for 2 hours, and fluorescence intensity was measured by an Envision plate reader (PerkinElmer, Shelton, CT).
Background: Quantitative high-throughput screening tests each substance at several concentrations.
On to `O=C1CCCCO1`, for which the “activation” value is 5.8% (inactive). `CCC[C@@H]1C[C@@H](C(=O)N[C@@H]([C@H]2O[C@H](SC)[C@H](O)[C@@H](O)[C@H]2O)[C@@H](C)O)N(C)C1`: the “activation” value was -3.29% (inactive).

Regarding `CCC(=O)CC`, the “activation” value was -0.975% (inactive). For `COc1c2occc2c(OC)c2c(=O)cc(C)oc12` the value was -4.05% [at 29.2 µM] (inactive).

`CCOCCOCC`: the “activation” value was -4.35% [at 79.2 µM] (inactive). For the compound `CC(C)(C)NC[C@H](O)COc1cccc2c1CCCC2=O`, the “activation” value was 0.595% [at 29.2 µM] (inactive). In the case of `Cc1c(NC(=O)c2cccnc2)c(=O)n(-c2ccccc2)n1C`, the “activation” value was -1.22% [at 29.2 µM] (inactive). For `CN(C)CCCCl`, the “activation” value is -5.2% [at 79.2 µM] (inactive). For `CC(O)CC(C)O` (stereo not given) the value was 0.519% (inactive); for `CN1C[C@@H]2C[C@H]1CN2c1cc2c(cc1F)c(=O)c(C(=O)O)cn2C1CC1`, 8.74% (inactive). For `O=C1OCCO1` the value was -0.567% [at 79.2 µM] (inactive). With `c1ccc(-c2nn[nH]n2)cc1`, the “activation” value was 1.09% (inactive). For `O=C1c2ccccc2C(=O)c2cc(Cl)ccc21` the value was -4.3% [at 6.9 µM] (inactive); for `CN(C)CC/C=C1/c2ccccc2COc2ccc(CC(=O)O)cc21`, 4.57% (inactive).

Regarding `O=[N+]([O-])c1c(Cl)cc(Cl)cc1Cl`, the “activation” value is 1.4% (inactive). As for `COP(=O)(O)OP(=O)(O)OC`, the figure is 2.33% (inactive); as for `C[Si]1(C)O[Si](C)(C)O[Si](C)(C)O[Si](C)(C)O[Si](C)(C)O1`, 0.0255% (inactive); as for `C=CCCCC`, -0.194% [at 79.2 µM] (inactive).

For the compound `Cc1ccc(C)c([N+](=O)[O-])c1`, the “activation” value was -2.15% (inactive).

In the case of `CCC(C)OC(C)CC` (stereo not given), the “activation” value was -1.08% [at 79.2 µM] (inactive).

In the case of `CC(S)C(C)S` (stereo not given), the “activation” value is 8.88% [at 79.2 µM] (inactive). Consider `C=CC/C=C/C`, for which the “activation” value was 0.0422% [at 79.2 µM] (inactive). For the compound `Cc1cccc(Cl)c1`, the “activation” value is 0.57% (inactive).

As to `CC1(C)Cc2cccc(N)c2O1`, the “activation” value was -2.47% (inactive). For `C/C=C(\C)C(=O)OCCc1ccccc1` the value was 0.607% (inactive); for `O=C(O)CNC(=O)CNC(=O)CNC(=O)CSC(=O)c1ccccc1`, 1.29% (inactive). As for `C/C(CC(C)C)=N\O`, the “activation” value was 0.718% (inactive). For `CC(C)NCC(O)c1ccc2ccccc2c1` (stereo not given) the value was 0.411% (inactive); for `CNCCS(=O)(=O)O`, -0.0648% [at 79.2 µM] (inactive). Turning to `c1ccc2cnccc2c1`, the “activation” value was -2.89% (inactive). As for `C=CCOC(=O)CCCCCC`, the figure is -0.733% (inactive); as for `CC(=O)OC1CCCCC1C(C)(C)C` (stereo not given), -0.443% (inactive). For `[O]=[Mo](=[O])=[O]` the value was -0.647% [at 29.2 µM] (inactive); for `CC(Oc1cc(Cl)ccc1Cl)C(=O)O` (stereo not given), -1.33% (inactive). As for `Cn1c(=O)c2[nH]c(Br)nc2n(C)c1=O`, the figure is 1.06% (inactive); as for `CN(C)CCCO[C@@H]1[C@H]2OC(C)(C)O[C@H]2O[C@@H]1C(O)CO` (stereo not given in full), 0.193% (inactive); as for `CC1=NN(c2ccc(S(=O)(=O)O)cc2)C(=O)C1`, -4.35% (inactive). Consider `CCC(C)C(=O)OCCc1ccccc1` (stereo not given), for which the “activation” value is -0.434% (inactive).

For `CCCSSCCC`, the “activation” value was -1.79% (inactive). With `CCCCCCCCCCCCCCCCCC#N`, the “activation” value is -4.87% [at 79.2 µM] (inactive).

These data come from PubChem BioAssay (Tox21).
